Inconclusive results are not listed. The source made the active and inactive calls. Unless noted, calls follow the shape of the full dose curve.
Tests used:
[1] = molecular target: Protein phosphatase 1D (Homo sapiens) (UniProt O15297); assay: RapidFire Mass Spectrometry qHTS Assay for Modulators of WT P53-Induced Phosphatase 1 (WIP1) (AID 1347424; active = well fitted curve in the direction sought with a large enough effect; an effect the other way counts as inactive or inconclusive;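 also: amount of dephosphorylated VEPPL-S-QETFS peptide product formed by WIP1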); details: WIP1 dephosphorylation of phosphopeptide, RapidFire MS; series mostly up to 63 µM
Chain of Protein phosphatase 1D (Homo sapiens) (O15297 whole entry, looked up): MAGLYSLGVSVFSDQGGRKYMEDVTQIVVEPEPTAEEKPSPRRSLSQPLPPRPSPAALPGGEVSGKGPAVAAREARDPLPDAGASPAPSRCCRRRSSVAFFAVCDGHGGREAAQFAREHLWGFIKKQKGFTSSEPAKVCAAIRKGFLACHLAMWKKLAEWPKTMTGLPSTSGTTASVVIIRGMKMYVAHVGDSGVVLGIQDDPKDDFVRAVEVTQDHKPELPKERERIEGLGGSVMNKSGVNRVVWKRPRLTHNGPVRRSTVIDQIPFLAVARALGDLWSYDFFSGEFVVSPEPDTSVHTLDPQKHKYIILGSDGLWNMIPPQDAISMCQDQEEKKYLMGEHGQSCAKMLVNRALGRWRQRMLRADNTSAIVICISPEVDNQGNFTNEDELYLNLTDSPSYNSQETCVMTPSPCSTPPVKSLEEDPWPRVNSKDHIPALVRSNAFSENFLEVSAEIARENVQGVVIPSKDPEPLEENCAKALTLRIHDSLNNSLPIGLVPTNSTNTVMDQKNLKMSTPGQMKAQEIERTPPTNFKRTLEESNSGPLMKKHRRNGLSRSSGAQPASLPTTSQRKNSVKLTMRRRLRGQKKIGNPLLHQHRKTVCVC
Summary of the method: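 WIP1 (10 nM final) was preincubated 1 h at room temperature with compounds in Tris-HCl pH 7.5, 30 mM MgCl2, TCEP, EGTA, BSA; 2 uM VEPPL-pS-QETFS phosphopeptide was added for 5 min, quenched with formic acid, and dephosphorylated product quantified by RapidFire MS.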

[2] = Primary qHTS for inhibitors of La Crosse Virus (LACV) - induced cell death in SH-SY5Y cells (AID 1508616; active = well fitted curve in the direction sought with a large enough effect; an effect the other way counts as inactive or inconclusive;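 also: top concentration of the series differs between compounds; higher means more rescue of cells from virus-induced death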); details: SH-SY5Y LACV cytopathicity rescue, ATP luminescence, 6 d; series mostly up to 4.29 µM
Summary of the method: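 Luminescent ATP readout (ATPLite 1step, 5 min room temperature) measured rescue from LACV-induced death after 6 days of infection at 0.01 MOI; normalized to infected DMSO wells and uninfected DMSO wells.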

[3] = molecular target: Calcium and integrin-binding protein 1 (Homo sapiens) (UniProt Q99828); assay: Primary qHTS for Identification of Calcium Integrin Binding Protein 1 (CIB1) Competitor (AID 1508620; active = well fitted curve in the direction sought with a large enough effect; an effect the other way counts as inactive or inconclusive;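 also: GST tagged CIB1 binding a fluorescein labelled alphaIIb integrin peptide tracer; top concentration of the series differs between compounds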); details: CIB1-GST / FITC-alphaIIb peptide fluorescence polarization; series mostly up to 114 µM
Chain of Calcium and integrin-binding protein 1 (Homo sapiens) (Q99828 whole entry, looked up): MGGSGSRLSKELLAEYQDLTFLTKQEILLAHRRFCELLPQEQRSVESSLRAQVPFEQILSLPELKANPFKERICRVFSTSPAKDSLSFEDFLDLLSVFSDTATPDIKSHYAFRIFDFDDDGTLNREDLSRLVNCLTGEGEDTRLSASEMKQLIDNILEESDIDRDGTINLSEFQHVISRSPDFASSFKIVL
Summary of the method: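 Fluorescence polarization competition: CIB1-GST (1 uM final) preincubated with compound 15 min at room temperature, then FITC-labeled alphaIIb peptide (100 nM final) added for another 15 min. Polarization read at Ex 480/Em 540.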

[4] = Confirmatory qHTS for small molecule stabilizers of the endoplasmic reticulum resident proteome: Secreted ER Calcium Modulated Protein (SERCaMP) assay (AID 1508628; active = well fitted curve in the direction sought with a large enough effect; an effect the other way counts as inactive or inconclusive;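 also: SH-SY5Y cells given compound 16 h then thapsigargin 100 nM for 4 h; nearly all actives have a fitted effect of over 40% in size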); details: SERCaMP secreted luciferase ER calcium/proteostasis reporter; series mostly up to 76.3 µM
Summary of the method: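 We seeded SH-SY5Y-GLuc-SERCaMP cells, added compounds (three concentrations in the primary run, eleven up to 76.6 uM in confirmation), incubated 16 h, depleted ER calcium with thapsigargin, and read luciferase 4 h later.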

[5] = molecular target: Protein phosphatase 1D (Homo sapiens) (UniProt O15297); assay: Rhodamine-PBP qHTS Assay for Modulators of WT P53-Induced Phosphatase 1 (WIP1) (AID 1347425; active = well fitted curve in the direction sought with a large enough effect; an effect the other way counts as inactive or inconclusive); details: recombinant WIP1, Rhodamine-PBP phosphate fluorescence, real-time; series mostly up to 57.5 µM
Summary of the method: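 WIP1 (5 nM final) was preincubated with compound for 1 hour at room temperature. It then dephosphorylated 10 uM VEPPL-pS-QETFS peptide in Tris-HCl pH 7.5 with 30 mM MgCl2. Released Pi was detected by 10 uM Rh-PBP fluorescence (ex 525/em 598 nm) read at 1-min intervals for 11 min, as delta f1 - f0.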

[6] = Primary qHTS for inhibitors of SARS-S pseudo-typed particle cell entry (AID 1479145); details: SARS-S pseudotyped particle cell entry, luciferase reporter; series mostly up to 57.1 µM; also: nearly all actives have a fitted effect of over 45% in size; also: potency is read from the fitted curve at half-maximal effect
[7] = Primary qHTS for Huh7 cytotoxicity: counterscreen for inhibitors of MERS-S pseudotyped particle cell entry (AID 1479147); details: cell viability read-out; series mostly up to 57.1 µM
[8] = Primary qHTS for inhibitors of MERS-S pseudo-typed particle cell entry (AID 1479149); details: MERS-S pseudotyped particle entry, luciferase; series mostly up to 57.1 µM; also: nearly all actives have a fitted effect of over 60% in size
[9] = Primary qHTS for Vero E6 cytotoxicity: counterscreen for inhibitors of SARS-S pseudo-typed particle cell entry (AID 1479150); details: cell viability; series mostly up to 57.1 µM
[10] = Primary qHTS for small molecule stabilizers of the endoplasmic reticulum resident proteome: Secreted ER Calcium Modulated Protein (SERCaMP) assay (AID 1508630; active = well fitted curve in the direction sought with a large enough effect; an effect the other way counts as inactive or inconclusive); details: SH-SY5Y GLuc-SERCaMP (Gaussia luciferase released on ER calcium loss) secretion, thapsigargin, luminescence; series mostly up to 38.4 µM
Summary of the method: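 GLuc-SERCaMP-expressing SH-SY5Y cells, pretreated 16 h with compound, are challenged with thapsigargin to empty ER calcium stores; after 4 h, coelenterazine is added directly to the medium and luminescence is imaged.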

[11] = A High-Content qHTS Against Drug Library for the Identification of Small Molecules that Inhibit DYT1 Early Onset Primary Dystonia-Associated Cell Pathology (AID 1645839); details: HEK293 Flp-In EGFP-delE TorsinA, punctate imaging, 48 h; series mostly up to 46.1 µM
Summary of the method: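 Readout: %pathology, the punctate EGFP-TorsinA distribution from imaging, as the primary channel and cell count as the toxicity counterscreen. HEK293 Flp-In cells expressing delE TorsinA were induced with tetracycline and treated with compound for 48 h.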

Measured: Potency

CNCC(=O)c1ccc(O)c(O)c1
inactive: [1] | [2] | [3] | [4]

ClCCN1CCCC1
inactive: [5] | [2] | [3]

NC(=O)c1cc([N+](=O)[O-])cc([N+](=O)[O-])c1
not listed: [1] | [4] | [11]
inactive: all other assays above

CC(=O)C1CCOC1=O (stereo unspecified)
inactive: [5] | [2] | [3] | [11]

CCN(CCO)CCn1c(Cc2ccccc2)nc2c1c(=O)n(C)c(=O)n2C
inactive: [1] | [2] | [3] | [10] | [11]

C=CC(N)CCC(=O)O (stereo unspecified)
inactive: [6] | [7] | [8] | [9]

CN1CCC(O)(c2ccc(F)cc2)C(C(=O)c2ccc(F)cc2)C1 (stereo unspecified)
inactive: [5] | [2] | [3] | [10] | [11]

CC(=O)NC1CCSC1=O (stereo unspecified)
inactive: [5] | [2] | [3] | [11]

CC1(C)C(C=C(Cl)Cl)C1C(=O)OC(C#N)c1cccc(Oc2ccccc2)c1 (stereo unspecified)
inactive: [1] | [2] | [11]

COc1cccc2c1C(=O)c1c(O)c3c(c(O)c1C2=O)C[C@@](O)(C(=O)CO)C[C@@H]3O[C@H]1C[C@H](N)[C@@H](O)[C@H](C)O1
active: [6] 10 µM

C#C[C@]1(O)CC[C@H]2[C@@H]3CCC4=CC(=O)CC[C@]4(C)[C@H]3CC[C@@]21C
inactive: [1] | [2] | [3] | [11]

CN1CC[C@]23c4c5ccc(O)c4O[C@H]2[C@@H](O)C=C[C@H]3[C@H]1C5
inactive: [5] | [3] | [11]

COc1cc(CCN)cc(OC)c1OC
inactive: [5] | [2] | [3] | [11]

COP(=S)(OC)Oc1ccc(S(=O)(=O)N(C)C)cc1
not listed: [1] | [4]
inactive: all other assays above

CCN[C@H](C)Cc1cccc(C(F)(F)F)c1
inactive: [1] | [2] | [3] | [11]

Nc1ccccc1
not listed: [1] | [4] | [10]
inactive: all other assays above

CCO/C([O-])=N/c1c[n+](N2CCOCC2)no1
inactive: [6] | [7] | [8] | [9]

COC(=O)c1cc(Cl)ccc1NS(=O)(=O)C(F)(F)F
inactive: [6] | [7] | [8] | [9]

CCOC(=O)[C@H](CCc1ccccc1)N[C@@H](C)C(=O)N1CCC[C@H]1C(=O)O
inactive: [6] | [7] | [8] | [9]

C[N+]1(CCF)[C@@H]2CC[C@H]1CC(OC(=O)C(O)(c1ccccc1)c1ccccc1)C2 (stereo partly specified)
not listed: [1] | [4] | [6] | [11]
inactive: all other assays above

C=CCN1C[C@H](C)N([C@H](c2ccc(C(=O)N(CC)CC)cc2)c2cccc(OC)c2)C[C@H]1C
inactive: [5] | [2] | [3] | [10] | [11]

CCN(CC)CCc1c[nH]c2ccccc12
inactive: [5] | [2] | [3]

C/C(=C(\CCO)SS/C(CCO)=C(\C)N(C=O)Cc1cnc(C)nc1N)N(C=O)Cc1cnc(C)nc1N
inactive: [6] | [7] | [8] | [9]

CN1CC[C@]23c4c5ccc(O)c4O[C@H]2[C@@H](O)CC[C@H]3[C@H]1C5
inactive: [5] | [2] | [3] | [11]

Cc1ccc(Cl)c(Nc2ccccc2C(=O)O)c1Cl
inactive: [6] | [7] | [8] | [9]

c1ccc2sc(SSc3nc4ccccc4s3)nc2c1
inactive: [6] | [7] | [8] | [9]

NS(=O)(=O)c1cc2c(cc1Cl)NC(C(Cl)Cl)NS2(=O)=O (stereo unspecified)
inactive: [6] | [7] | [8] | [9]

O=C(Oc1ccccc1C(=O)O)c1ccccc1O
inactive: [6] | [7] | [8] | [9]

CC(=O)O[C@@H]1C(=O)O[C@@H]2[C@H]1OC(=O)[C@@H]2OC(C)=O
inactive: [6] | [7] | [8] | [9]

CCCNC(C)C(=O)Nc1ccccc1C (stereo unspecified)
inactive: [6] | [7] | [8] | [9]

COC(=O)c1cccnc1
inactive: [6] | [7] | [8] | [9]
